Our source for the growth inhibition values is PubChem BioAssay (NCI).

The panel holds about 79,000 compounds, 15% with a hit somewhere; the sample as a whole holds those more often. Values without a mark were called inactive. The source made the active and inactive calls. Cut-off read from the data, not from the text of the source: active = growth inhibition above about 70%; inactive = the rest.

Assay [1] can be described thus: NCI Yeast Anticancer Drug Screen. Data for the rad50 strain (AID 155).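 Note: 0% = growth of vehicle-only cultures of the same strain.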 To be noted: S. cerevisiae rad50 strain growth inhibition; at 50.0 µM; hits give high values. A digest of the protocol:
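Cells are treated with compound, grown, and their growth is then scored against vehicle-only cultures of the same repair-deficient yeast strain.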

Assay [2] can be described thus: NCI Yeast Anticancer Drug Screen. Data for the mec2-1 strain (AID 157). The note with it: S. cerevisiae mec2-1 strain, at 50.0 µM, hits give high values. A digest of the protocol: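 Mutant yeast (mec2-1) grown with compound; growth inhibition relative to vehicle control reported.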
The nature of assay [3]: NCI Yeast Anticancer Drug Screen. Data for the sgs1 mgt1 strain (AID 161).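 Note: 0% = growth of cultures given vehicle only.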 To be noted: S. cerevisiae sgs1 mgt1 strain, at 50.0 µM, hits give high values. The essentials: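 Growth of a repair-deficient yeast mutant was monitored after compound treatment and expressed as inhibition relative to vehicle-treated cultures.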
Assay [4] can be described thus: NCI Yeast Anticancer Drug Screen. Data for the cln2 rad14 strain (AID 165).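 Note: 0% = growth equal to vehicle treated cultures.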 The note with it: S. cerevisiae cln2 rad14 strain, at 50.0 µM, hits give high values. The essentials:
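Readout is yeast growth inhibition versus vehicle-treated controls, using a strain with cln2 and rad14 alterations exposed to compound.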

Assay [5] is described as follows: NCI Yeast Anticancer Drug Screen. Data for the bub3 strain (AID 167). The note with it: S. cerevisiae bub3 mutant strain, at 50.0 µM, hits give high values. The essentials:
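Part of a panel of yeast mutants defective in DNA damage repair or cell cycle regulation. Each strain is grown with compound, and inhibition is calculated relative to solvent-treated cultures.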

Assay [6] is described as follows: NCI Yeast Anticancer Drug Screen. Data for the mlh1 rad18 strain (AID 175). To be noted: S. cerevisiae mlh1 rad18 strain growth inhibition; at 50.0 µM; hits give high values. The essentials:
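Genetically defined yeast (DNA repair-deficient) exposed to compounds; growth inhibition determined relative to vehicle.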

As for `O=C1c2ccccc2-c2nc(-c3ccccc3)cc3c2c1nc1ccccc13`, the growth inhibition in assay [1] was 79% (active); in assay [2] it was 51.7%; in assay [3], 67.2%; in assay [4], 64.8%; in assay [5] it was 75% (active); in assay [6] it was -7.15%.

`O=[N+]([O-])CC1CCCCC1`: the growth inhibition in assay [1] was -2.7%; in assay [2] it was -19.9%; in assay [3] it was 6.85%; in assay [4] it was 14.3%; in assay [5], -1.3%; in assay [6] it was 19.1%.

`CSC1(C)C(=O)Nc2cccc([N+](=O)[O-])c21` (stereo not given): the growth inhibition in assay [1] was -9.85%; in assay [2] it was -20.1%; in assay [3], 1%; in assay [4] it was -7.5%; in assay [5] it was 11.8%; in assay [6], 2.45%.

As for `C=CCCC1CC(OCC)OC(CCC=C)O1` (stereo not given), the growth inhibition in assay [1] is 16.9%; in assay [2] it was 1.15%; in assay [3] it was 1.25%; in assay [4], -24.8%; in assay [5], -6.3%; in assay [6] it was 13.8%.

On to `CCOC(=O)c1cc(/C=C/C(C)=C/C(=O)OC)oc1C`, for which the growth inhibition in assay [1] was 6.85%; in assay [2] it was 1.4%; in assay [3], -0.45%; in assay [4], -13.3%; in assay [5], 5.4%; in assay [6], 1.25%.

As to `CCOC(=O)C(CCC#N)(CCC#N)C(C)=O`, the growth inhibition in assay [1] was -8.5%; in assay [2], -1.65%; in assay [3] it was -4.7%; in assay [4], -64.8%; in assay [5], 0.15%; in assay [6], 15.1%.

Regarding `CCCCC(C(=O)OCC)[N+](=O)[O-]` (stereo not given), the growth inhibition in assay [1] is -24.2%; in assay [2], -25.2%; in assay [3], 2.5%; in assay [4], 5.5%; in assay [5] it was 2.35%; in assay [6], 16.4%.

Consider `C=CCNC(=S)N/C=C(/C#N)C(=O)OC`, for which the growth inhibition was 1.85% in assay [1]; -9.75% in assay [2]; -16.5% in assay [3]; 21.6% in assay [4]; -8% in assay [5]; 15.7% in assay [6].

On to `CSc1nc2nc(C)[nH]c2c(=O)[nH]1`, for which the growth inhibition was 9.8% in assay [1]; 5.45% in assay [2]; -4.45% in assay [3]; 41% in assay [4]; 9.8% in assay [5]; 7.6% in assay [6].

For the compound `CCC(=O)/C=C/C1=C(C)CCCC1(C)C`, the growth inhibition was -9.95% in assay [1]; -9.65% in assay [2]; 6.25% in assay [3]; -5.8% in assay [4]; 5.8% in assay [5]; -13.4% in assay [6].

For `O=C(Nc1ccc(S(=O)(=O)NC2CCCCC2)cc1)OC(c1ccccc1)c1ccccc1`, the growth inhibition was 21.6% in assay [1]; -0.75% in assay [2]; 18.2% in assay [3]; 13.8% in assay [4]; -6.15% in assay [5]; 1.45% in assay [6].

Consider `NC(=O)c1ccccc1Sc1ccccc1C(N)=O`, for which the growth inhibition was -4.6% in assay [1]; 2.35% in assay [2]; 5.4% in assay [3]; 2.45% in assay [4]; 1.65% in assay [5]; 0.6% in assay [6].

For `CCCCCCCCCCCCCCCCCCSc1ccc2ccccc2c1`, the growth inhibition in assay [1] is 37.5%; in assay [2] it was -10.5%; in assay [3], 20.4%; in assay [4] it was -14.1%; in assay [5] it was 0.6%; in assay [6], -5.7%.

With `CC1(C)CCCC(C)(C)C1=NO`, the growth inhibition is -20.2% in assay [1]; -5.6% in assay [2]; -9.75% in assay [3]; 12.4% in assay [4]; 5.75% in assay [5]; 22.9% in assay [6].

`[Cu+2].[Cu+2].c1ccc2c(c1)-c1nc-2nc2[n-]c(nc3nc(nc4[n-]c(n1)c1ccccc41)-c1ccccc1-3)c1cc3c4nc5nc(nc6[n-]c(nc7nc(nc([n-]4)c3cc21)-c1ccccc1-7)c1ccccc61)-c1ccccc1-5`: the growth inhibition is -1.75% in assay [1]; -9.45% in assay [2]; 11.1% in assay [3]; -40.3% in assay [4]; -11.1% in assay [5]; 11.3% in assay [6].

For `CS(=O)(=O)N1COC(=O)[C@@H]1c1ccccc1`, the growth inhibition in assay [1] is 1.25%; in assay [2], 25.4%; in assay [3], 7%; in assay [4] it was -3%; in assay [5] it was 11.2%; in assay [6] it was 3.05%.

On to `O=C(C#Cc1ccccc1)[O][Sn]([c]1ccccc1)([c]1ccccc1)[c]1ccccc1`, for which the growth inhibition in assay [1] is 99% (active); in assay [2] it was 99.2% (active); in assay [3] it was 99.4% (active); in assay [4], 99.2% (active); in assay [5], 99.1% (active); in assay [6] it was 99.2% (active).

On to `Nn1cnc2nccnc2c1=O`, for which the growth inhibition in assay [1] was 1%; in assay [2], 4.65%; in assay [3] it was -10.7%; in assay [4], -17.4%; in assay [5] it was 2.4%; in assay [6] it was -5.6%.

In the case of `CN(C)/C(=N/C(=O)Nc1ccccc1)SCc1ccccc1`, the growth inhibition in assay [1] is -10.5%; in assay [2] it was -3.9%; in assay [3], 0.45%; in assay [4], -32%; in assay [5] it was -9.1%; in assay [6], -1.2%.

For `CC1=C(C)CC2C(=O)C=CC(=O)C2C1` (stereo not given), the growth inhibition in assay [1] was 8.9%; in assay [2], 1.4%; in assay [3] it was -10.7%; in assay [4], 4.65%; in assay [5], 2.25%; in assay [6], -6.9%.
